Laboratory results published in PubChem BioAssay (NCI).
Compounds without any hit were thinned out: in the full panel of roughly 83,000, 20% have a hit.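 96-well plates, one dose, 48 hours. Percent growth reported; active if below 10.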 The source made the active and inactive calls.

Columns and labels:
Test in all cases: NCI-60 one-dose screen, 48 h (100 = growth as untreated, 0 = no growth, -100 = all killed)
Settings in all cases: 10 µM unless noted
NCI-H23 lung = tested on: NCI-H23 lung
NCI-H226 lung = tested on: NCI-H226 lung
NCI-H322M lung = tested on: NCI-H322M lung
HOP-62 NSCLC = tested on: HOP-62 NSCLC
NCI-H460 lung = tested on: NCI-H460 lung
HOP-92 NSCLC = tested on: HOP-92 NSCLC
NCI-H522 lung = tested on: NCI-H522 lung
A549/ATCC NSCLC = tested on: A549/ATCC NSCLC
786-0 renal = tested on: 786-0 renal
COLO 205 colon = tested on: COLO 205 colon
DU-145 prostate = tested on: DU-145 prostate
K-562 leukemia = tested on: K-562 leukemia
MALME-3M melanoma = tested on: MALME-3M melanoma
MDA-MB-231 breast = tested on: MDA-MB-231 breast
RXF 393 renal = tested on: RXF 393 renal
SF-268 CNS = tested on: SF-268 CNS
SF-295 CNS = tested on: SF-295 CNS
SF-539 CNS = tested on: SF-539 CNS
UACC-257 melanoma = tested on: UACC-257 melanoma
M14 melanoma = tested on: M14 melanoma

Measured: growth

Fc1ccc(Nc2ccc3c(OCCCN4CCOCC4)cccc3n2)cc1F
active: COLO 205 colon -7.44% | K-562 leukemia 1.64%
inactive: NCI-H23 lung 79% | NCI-H226 lung 64.6% | NCI-H322M lung 73.3% | HOP-62 NSCLC 89.6% | NCI-H460 lung 55.7% | HOP-92 NSCLC 63.9% | NCI-H522 lung 83.8% | A549/ATCC NSCLC 75.4% | 786-0 renal 74% | DU-145 prostate 76.9% | MALME-3M melanoma 70.3% | MDA-MB-231 breast 29.8% | RXF 393 renal 80.5% | SF-268 CNS 71.3% | SF-295 CNS 78.3% | SF-539 CNS 52.2% | UACC-257 melanoma 94%

C=C1C(=O)O[C@H]2[C@H]1CC/C(COC(=O)NCc1cc3ccccc3[nH]1)=C\CC[C@@]1(C)O[C@@H]21
active: HOP-92 NSCLC -14.3% | NCI-H522 lung -84.4% | 786-0 renal -84.5% | COLO 205 colon -52.2% | DU-145 prostate 1.16% | K-562 leukemia -5.26% | MALME-3M melanoma -59.4% | MDA-MB-231 breast -42.5% | RXF 393 renal -86.2% | SF-539 CNS -46.2%
inactive: NCI-H23 lung 35.8% | NCI-H226 lung 64.5% | NCI-H322M lung 88.3% | HOP-62 NSCLC 58.3% | NCI-H460 lung 55.3% | A549/ATCC NSCLC 77.4% | SF-268 CNS 59.3% | SF-295 CNS 90.1% | UACC-257 melanoma 46.2%

Cn1cc(-c2csc(-c3cn(CCN)c4ccc(Br)cc34)n2)c2cccnc21
active: COLO 205 colon -5.13%
inactive: NCI-H23 lung 78.4% | NCI-H226 lung 85.1% | NCI-H322M lung 75.3% | HOP-62 NSCLC 67.2% | NCI-H460 lung 16.4% | HOP-92 NSCLC 45.9% | NCI-H522 lung 90.6% | A549/ATCC NSCLC 37.5% | 786-0 renal 73.1% | DU-145 prostate 58.5% | K-562 leukemia 18.1% | MALME-3M melanoma 97.5% | MDA-MB-231 breast 62.4% | RXF 393 renal 75.6% | SF-268 CNS 78.4% | SF-295 CNS 100% | SF-539 CNS 82.5% | UACC-257 melanoma 92.8%

CC(=O)Cc1nsc(NC(=O)c2ccoc2COc2ccccc2)n1
inactive: NCI-H23 lung 95.2% | NCI-H226 lung 105% | NCI-H322M lung 94.3% | HOP-62 NSCLC 107% | NCI-H460 lung 107% | HOP-92 NSCLC 90.1% | NCI-H522 lung 94.1% | A549/ATCC NSCLC 99.3% | 786-0 renal 98.7% | COLO 205 colon 121% | DU-145 prostate 106% | K-562 leukemia 90.6% | MALME-3M melanoma 96.8% | MDA-MB-231 breast 95% | RXF 393 renal 113% | SF-268 CNS 96.3% | SF-295 CNS 98.6% | SF-539 CNS 91.6% | UACC-257 melanoma 93.2%

COC(=O)[C@]12CC[C@@H](C(=O)/C=C/c3cccnc3)[C@@H]1[C@H]1CC[C@@H]3[C@@]4(C)C/C(=C/c5cccnc5)C(=O)C(C)(C)[C@@H]4CC[C@@]3(C)[C@]1(C)CC2
active: NCI-H23 lung -48.3% | NCI-H226 lung -44.4% | NCI-H322M lung -80.7% | HOP-62 NSCLC -85.6% | NCI-H460 lung -78.4% | HOP-92 NSCLC -79.9% | NCI-H522 lung -59.7% | A549/ATCC NSCLC -9.34% | 786-0 renal -92.3% | COLO 205 colon -45.1% | DU-145 prostate -67.8% | K-562 leukemia -21.6% | MALME-3M melanoma -95.2% | MDA-MB-231 breast -81.3% | RXF 393 renal -93.6% | SF-268 CNS -80.8% | SF-295 CNS -98.5% | SF-539 CNS -96.5% | UACC-257 melanoma -58.9% | M14 melanoma -80.3%

O=C1c2cc3c(cc2-c2c1c1ccc(Cl)cc1c(=O)n2C[C@H](O)[C@@H](O)[C@H](O)CO)OCO3
active: NCI-H23 lung -18% | NCI-H226 lung -49.6% | HOP-62 NSCLC -43.1% | NCI-H460 lung 0.505% | NCI-H522 lung -59.5% | A549/ATCC NSCLC -75.8% | 786-0 renal 4.87% | COLO 205 colon -16.6% | DU-145 prostate 3.84% | MALME-3M melanoma -28.2% | MDA-MB-231 breast 6.7% | RXF 393 renal -47% | SF-268 CNS 7% | SF-295 CNS -5.74% | SF-539 CNS -39.8% | UACC-257 melanoma -49.4%
inactive: NCI-H322M lung 12.6% | HOP-92 NSCLC 12.4% | K-562 leukemia 12%

COc1ccc(-c2nc(SCC(=O)Nc3ccc(C(C)=O)cc3)[nH]c(=O)c2C#N)cc1
inactive: NCI-H23 lung 97.2% | NCI-H226 lung 91% | NCI-H322M lung 101% | HOP-62 NSCLC 101% | NCI-H460 lung 111% | HOP-92 NSCLC 98.3% | NCI-H522 lung 67.9% | A549/ATCC NSCLC 85.3% | 786-0 renal 94.7% | COLO 205 colon 115% | DU-145 prostate 106% | K-562 leukemia 98.8% | MALME-3M melanoma 103% | MDA-MB-231 breast 95.2% | RXF 393 renal 108% | SF-268 CNS 101% | SF-295 CNS 95.1% | SF-539 CNS 97.6% | UACC-257 melanoma 84.7%

O=C1Nc2ccccc2/C1=C/c1cn(CCCn2c3ccccc3c(=O)c3ccccc32)c2ccccc12
inactive: NCI-H23 lung 79.2% | NCI-H226 lung 81.3% | NCI-H322M lung 86.8% | HOP-62 NSCLC 80.3% | NCI-H460 lung 96.3% | HOP-92 NSCLC 83.4% | NCI-H522 lung 77.5% | A549/ATCC NSCLC 96.5% | 786-0 renal 82.9% | COLO 205 colon 88.6% | DU-145 prostate 102% | K-562 leukemia 91.7% | MALME-3M melanoma 98.7% | MDA-MB-231 breast 67.9% | RXF 393 renal 104% | SF-268 CNS 79.2% | SF-295 CNS 91.5% | SF-539 CNS 86.8% | UACC-257 melanoma 109% | M14 melanoma 91.1%

COc1ccc2c(c1)c1nc3cc(C)c(C)cc3nc1n2CCN(C)C
active: NCI-H23 lung 1.6% | NCI-H226 lung 7.41% | NCI-H322M lung 3.67% | NCI-H460 lung -22% | NCI-H522 lung 6.94% | A549/ATCC NSCLC -75% | 786-0 renal -60.8% | COLO 205 colon -23.8% | K-562 leukemia -2.38% | MALME-3M melanoma -30.8% | MDA-MB-231 breast -2.89% | SF-295 CNS 4.6% | SF-539 CNS -13.2% | UACC-257 melanoma 8.99% | M14 melanoma 4.45%
inactive: HOP-62 NSCLC 20.3% | HOP-92 NSCLC 41% | DU-145 prostate 11.9% | RXF 393 renal 13.2% | SF-268 CNS 31.3%

N#C/C(=C\c1ccc(-c2cccc(C(F)(F)F)c2)o1)c1nc(-c2ccco2)cs1
inactive: NCI-H23 lung 91.8% | NCI-H226 lung 84.1% | NCI-H322M lung 89.2% | HOP-62 NSCLC 105% | NCI-H460 lung 94.4% | HOP-92 NSCLC 86.9% | NCI-H522 lung 90% | A549/ATCC NSCLC 104% | 786-0 renal 102% | COLO 205 colon 118% | DU-145 prostate 105% | K-562 leukemia 92.3% | MALME-3M melanoma 93.8% | MDA-MB-231 breast 78.9% | RXF 393 renal 107% | SF-268 CNS 99.8% | SF-295 CNS 94.2% | SF-539 CNS 91.4% | UACC-257 melanoma 105% | M14 melanoma 97.8%

CC1(C)C(=O)/C(=C\c2cccnc2)C[C@]2(C)[C@H]3CC[C@@H]4[C@@H](C(=O)/C=C/c5ccncc5)CC[C@@]4(C)[C@]3(C)CC[C@@H]12
active: NCI-H23 lung 5.99% | NCI-H226 lung 1.56% | HOP-62 NSCLC 2.07% | A549/ATCC NSCLC 1.98% | 786-0 renal -55.7% | DU-145 prostate -1.7% | K-562 leukemia 3.14% | MALME-3M melanoma 0.438% | RXF 393 renal -84.2% | SF-539 CNS 1.24% | M14 melanoma -13%
inactive: NCI-H322M lung 39.9% | NCI-H460 lung 23.7% | HOP-92 NSCLC 16.1% | NCI-H522 lung 30.1% | COLO 205 colon 12.3% | MDA-MB-231 breast 16.8% | SF-268 CNS 27.3% | SF-295 CNS 15.9% | UACC-257 melanoma 49.3%

CN(C)CCCC1(c2ccc(F)cc2)OCc2cc(-c3ccc(C(F)(F)F)nc3)ccc21 (centres undefined)
active: UACC-257 melanoma -31.8%
inactive: NCI-H23 lung 80.6% | NCI-H226 lung 90.6% | NCI-H322M lung 84.7% | HOP-62 NSCLC 83.3% | NCI-H460 lung 72.9% | HOP-92 NSCLC 51.1% | NCI-H522 lung 74.7% | A549/ATCC NSCLC 71.4% | 786-0 renal 72.7% | COLO 205 colon 60.7% | DU-145 prostate 83.6% | K-562 leukemia 13.5% | MALME-3M melanoma 34.9% | MDA-MB-231 breast 72.6% | RXF 393 renal 45.1% | SF-268 CNS 73.7% | SF-295 CNS 81.2% | SF-539 CNS 80.8% | M14 melanoma 13.8%

C=C1C(=O)O[C@H]2[C@H]1CC/C(COC(=O)NCc1c[nH]c3ccccc13)=C\CC[C@@]1(C)O[C@@H]21
active: NCI-H522 lung -35.2% | COLO 205 colon -20.4% | SF-539 CNS 7.38%
inactive: NCI-H23 lung 68.3% | NCI-H226 lung 88.8% | NCI-H322M lung 84.5% | HOP-62 NSCLC 65.2% | NCI-H460 lung 74.7% | HOP-92 NSCLC 107% | A549/ATCC NSCLC 82.5% | 786-0 renal 44.6% | DU-145 prostate 29.2% | K-562 leukemia 12.7% | MALME-3M melanoma 52.7% | MDA-MB-231 breast 42% | RXF 393 renal 17.5% | SF-268 CNS 70.8% | SF-295 CNS 94.6% | UACC-257 melanoma 75.2% | M14 melanoma 48.7%

COc1ccc(NC(=O)c2ccoc2COc2ccccc2)cc1
inactive: NCI-H23 lung 95.7% | NCI-H226 lung 98.8% | NCI-H322M lung 101% | HOP-62 NSCLC 100% | NCI-H460 lung 106% | HOP-92 NSCLC 88.8% | NCI-H522 lung 90.2% | A549/ATCC NSCLC 102% | 786-0 renal 96.9% | COLO 205 colon 110% | DU-145 prostate 106% | K-562 leukemia 55% | MALME-3M melanoma 99.7% | MDA-MB-231 breast 95.7% | RXF 393 renal 93.9% | SF-268 CNS 97.5% | SF-295 CNS 98.3% | SF-539 CNS 96% | UACC-257 melanoma 99.7% | M14 melanoma 92.1%
